Test results published in PubChem BioAssay (EPA / NIEHS).
Inconclusive results are not listed. Some compounds were tested as several samples or in several runs, with calls that do not always agree. Active and inactive are the calls of the source. The calls were made as follows, unless noted: active = hit-call score of the fitted dose curve at least 0.9, where 1 is the maximum; inactive = score below 0.9.

Assays:
[1] = ATG_PXRE_CIS: Attagene CIS-FACTORIAL HepG2 Assay for human Pregnane X Receptor Element (PXRE) (AID 2282957); details: HepG2 Attagene CIS-FACTORIAL PXRE reporter, mRNA; actives raise or lower the signal
Procedure, shortened: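 Multiplexed cis-reporter assay in transiently transfected human HepG2 cells; 24 h chemical exposure. Reporter transcripts quantified by RT-PCR with fluorescent labeling and capillary electrophoresis.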

[2] = ATG_PPRE_CIS: Attagene CIS-FACTORIAL HepG2 Assay for human Peroxisome Proliferator-activated Response Element (PPRE) (AID 2282958); details: HepG2 PPRE cis-element reporter, Attagene transcription factor profiling; actives raise or lower the signal
Procedure, shortened: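 DMSO served as negative control and baseline for bidirectional curve fitting. Signal came from PPRE-regulated reporter mRNA in HepG2 cells, measured 24 h post-dosing by RT-PCR, 6-FAM primer extension and capillary electrophoresis.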

[3] = ATG_RORE_CIS: Attagene CIS-FACTORIAL HepG2 Assay for human RAR-related Orphan Receptor Element (RORE) (AID 2282959); details: HepG2 Attagene cis-factorial RORE reporter, mRNA; actives raise or lower the signal
Procedure, shortened: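 Transfect HepG2 with MRTUs; treat 24 h; extract RNA; RT with oligo(dT); PCR with reporter-specific primers; 6-FAM primer extension; HpaI digest 2 h at 37 C; capillary electrophoresis. Fit vs DMSO, bidirectional.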

[4] = ATG_Sox_CIS: Attagene CIS-FACTORIAL HepG2 Assay for human SRY-box transcription factor (SOX) (AID 2282960); details: HepG2 Attagene cis-factorial SOX reporter, mRNA; actives raise or lower the signal
Procedure, shortened: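 Fluorescence-labelled cDNA fragments from reporter transcripts, sized by CE, give the signal. Cells: HepG2, transiently transfected with cis-regulated reporter units. Exposure 24 h; DMSO negative control; bidirectional curve fitting.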

[5] = molecular target: Signal transducer and activator of transcription 3 (Homo sapiens) (UniProt P40763); test: ATG_STAT3_CIS: Attagene CIS-FACTORIAL HepG2 Assay for human Signal Transducer and Activator of Transcription 3 (STAT3) (AID 2282963); details: HepG2, Attagene cis-factorial STAT3 reporter transcription; actives raise or lower the signal
Signal transducer and activator of transcription 3 (Homo sapiens), sequence (P40763 whole entry, looked up): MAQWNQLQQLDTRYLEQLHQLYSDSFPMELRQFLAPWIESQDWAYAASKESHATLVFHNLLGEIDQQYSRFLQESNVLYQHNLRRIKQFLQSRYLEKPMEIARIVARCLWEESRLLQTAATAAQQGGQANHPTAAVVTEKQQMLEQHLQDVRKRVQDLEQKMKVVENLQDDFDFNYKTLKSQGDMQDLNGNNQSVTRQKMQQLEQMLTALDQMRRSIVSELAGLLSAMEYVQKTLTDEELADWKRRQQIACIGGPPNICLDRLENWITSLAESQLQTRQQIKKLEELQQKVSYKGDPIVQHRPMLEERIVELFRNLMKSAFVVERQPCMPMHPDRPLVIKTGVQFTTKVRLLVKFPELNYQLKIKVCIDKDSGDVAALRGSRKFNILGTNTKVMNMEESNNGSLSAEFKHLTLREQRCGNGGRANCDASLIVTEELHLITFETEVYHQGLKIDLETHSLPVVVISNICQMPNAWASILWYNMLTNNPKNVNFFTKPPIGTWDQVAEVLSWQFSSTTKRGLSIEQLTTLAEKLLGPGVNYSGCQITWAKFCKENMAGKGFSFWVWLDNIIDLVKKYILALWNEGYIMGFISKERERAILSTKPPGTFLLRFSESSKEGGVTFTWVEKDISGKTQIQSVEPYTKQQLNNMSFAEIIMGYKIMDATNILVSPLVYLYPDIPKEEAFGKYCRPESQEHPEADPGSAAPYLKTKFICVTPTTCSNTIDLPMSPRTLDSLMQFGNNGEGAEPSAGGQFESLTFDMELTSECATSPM
Procedure, shortened: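 Transcript-level reporter assay. HepG2 transient MRTU transfection, 24 h exposure, fluorescence detection after RT-PCR and CE; DMSO baseline.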

[6] = ATG_TA_CIS: Attagene CIS-FACTORIAL HepG2 Assay for human TA Basal Promoter (AID 2282964); details: HepG2 Attagene CIS-factorial TA basal promoter reporter; actives raise or lower the signal
Procedure, shortened: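 Steps: transfect HepG2 with MRTUs; dose 24 h; isolate RNA, DNase-treat, reverse-transcribe; PCR and FAM-label reporter cDNA; digest with HpaI 2h at 37 C; run capillary electrophoresis. Activity fitted both directions against DMSO.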

[7] = ATG_TCF_b_cat_CIS: Attagene CIS-FACTORIAL HepG2 Assay for human T-Cell-Factor with beta-catenin (TCF/b-cat) (AID 2282965); details: HepG2 TCF/beta-catenin cis-reporter transcription, actives raise or lower the signal
Procedure, shortened: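 Using capillary electrophoresis as the read-out, labelled reporter cDNA fragments from transiently transfected HepG2 were sized and quantified. Exposure lasted 24 hours; activity in either direction was referenced to DMSO.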

[8] = ATG_TAL_CIS: Attagene CIS-FACTORIAL HepG2 Assay for human TAL Basal Promoter (AID 2282966); details: HepG2 Attagene cis-factorial TAL promoter reporter; actives raise or lower the signal;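 also: background control endpoint measuring basal TAL promoter reporter mRNA not a specific factor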
Procedure, shortened: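 Steps: transfect HepG2 with multiple reporter transcription units; dose 24 h; isolate RNA, reverse-transcribe, PCR-amplify, label with 6-FAM, digest with HpaI; resolve by capillary electrophoresis. Bidirectional fitting against DMSO baseline.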

[9] = ATG_TGFb_CIS: Attagene CIS-FACTORIAL HepG2 Assay for human Transforming Growth Factor (TGF) (AID 2282967); details: HepG2 Attagene CIS TGFb reporter, mRNA transcription; actives raise or lower the signal
Procedure, shortened: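 Cells were dosed for 24 hours, after which total RNA was reverse-transcribed and reporter sequences amplified, labeled and sized by capillary electrophoresis. Activity was fitted in both directions against DMSO.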

[10] = ATG_VDRE_CIS: Attagene CIS-FACTORIAL HepG2 Assay for human Vitamin D Receptor Element (VDRE) (AID 2282968); details: HepG2 VDRE cis-reporter transcription, actives raise or lower the signal
Procedure, shortened: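 RT-PCR/CE readout of reporter mRNA; HepG2, transient transfection, 24 h dosing; DMSO baseline; bidirectional analysis.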

[11] = molecular target: Nuclear receptor subfamily 1 group I member 3 (Homo sapiens) (UniProt Q14994); test: ATG_CAR_TRANS: Attagene TRANS-FACTORIAL HepG2 Assay for human Constitutive Androstane Receptor (CAR) (AID 2282969; active = hit-call score of the fitted dose curve at least 0.9, where 1 is the maximum;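 also: activators raise reporter mRNA above DMSO so AC50 marks induction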); details: HepG2 Attagene TRANS-FACTORIAL CAR reporter
Nuclear receptor subfamily 1 group I member 3 (Homo sapiens), sequence (Q14994 whole entry, looked up, the tested form may be a part): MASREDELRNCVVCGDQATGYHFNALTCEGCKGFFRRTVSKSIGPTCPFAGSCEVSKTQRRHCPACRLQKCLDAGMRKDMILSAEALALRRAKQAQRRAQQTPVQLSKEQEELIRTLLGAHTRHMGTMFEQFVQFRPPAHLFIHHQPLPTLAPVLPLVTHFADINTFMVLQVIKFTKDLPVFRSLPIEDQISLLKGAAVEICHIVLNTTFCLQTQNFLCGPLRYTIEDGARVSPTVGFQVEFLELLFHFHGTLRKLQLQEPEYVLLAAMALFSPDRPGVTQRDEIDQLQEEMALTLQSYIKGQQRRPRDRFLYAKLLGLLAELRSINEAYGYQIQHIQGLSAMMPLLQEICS
Procedure, shortened: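 HepG2 cells transiently transfected with multiplexed GAL4-UAS reporter units expressing chimeric NR-Gal4 proteins; compound exposure 24 h. Reporter mRNA measured by RT-PCR, 6-FAM labelling, HpaI digestion and capillary electrophoresis; gain-of-signal fitted against DMSO baseline.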

[12] = molecular target: Steroid hormone receptor ERR1 (Homo sapiens) (UniProt P11474); test: ATG_ERRa_TRANS: Attagene TRANS-FACTORIAL HepG2 Assay for human Estrogen-Related Receptor alpha (ERRa) (AID 2282971; active = hit-call score of the fitted dose curve at least 0.9, where 1 is the maximum); details: HepG2 Attagene TRANS reporter, ERRa transactivation
Steroid hormone receptor ERR1 (Homo sapiens), sequence (P11474 whole entry, looked up, the tested form may be a part): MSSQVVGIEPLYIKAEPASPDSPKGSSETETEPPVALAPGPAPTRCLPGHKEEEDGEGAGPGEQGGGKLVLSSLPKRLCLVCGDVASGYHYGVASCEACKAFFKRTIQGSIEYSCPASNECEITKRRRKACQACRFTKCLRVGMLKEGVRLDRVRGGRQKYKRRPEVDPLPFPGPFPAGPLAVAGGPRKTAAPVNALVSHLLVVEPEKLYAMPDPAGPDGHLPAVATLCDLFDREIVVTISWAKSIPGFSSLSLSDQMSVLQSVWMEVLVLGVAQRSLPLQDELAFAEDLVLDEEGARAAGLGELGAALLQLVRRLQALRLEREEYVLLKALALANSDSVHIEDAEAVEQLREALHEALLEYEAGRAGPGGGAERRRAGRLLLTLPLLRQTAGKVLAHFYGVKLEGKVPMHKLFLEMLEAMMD
Procedure, shortened: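 Signal gain relative to DMSO for an ERRa-Gal4 chimeric receptor, read as reporter mRNA by RT-PCR/capillary electrophoresis. Human HepG2 liver cells, transient multiplex reporter transfection, 24 h chemical exposure.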

[13] = molecular target: X-box-binding protein 1 (Homo sapiens) (UniProt P17861); test: ATG_Xbp1_CIS: Attagene CIS-FACTORIAL HepG2 Assay for human X-box Binding Protein 1 (XBP1) (AID 2282972); details: HepG2 XBP1 cis-element reporter, Attagene multiplex; actives raise or lower the signal
X-box-binding protein 1 (Homo sapiens), sequence (P17861 whole entry, looked up): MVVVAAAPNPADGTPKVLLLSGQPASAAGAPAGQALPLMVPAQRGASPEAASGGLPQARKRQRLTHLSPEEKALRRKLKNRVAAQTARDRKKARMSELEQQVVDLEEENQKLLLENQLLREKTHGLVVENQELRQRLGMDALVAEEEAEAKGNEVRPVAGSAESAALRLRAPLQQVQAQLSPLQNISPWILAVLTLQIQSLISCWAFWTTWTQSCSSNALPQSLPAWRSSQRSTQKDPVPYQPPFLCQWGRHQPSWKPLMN
Procedure, shortened: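 HepG2 cells transiently transfected with cis-regulated multiple reporter transcription units; endogenous transcription factor activity measured 24 hours after chemical dosing. Reporter mRNA quantified by RT-PCR, 6-FAM primer extension, HpaI digestion and capillary electrophoresis; bidirectional fitting versus DMSO.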

[14] = ATG_M_19_TRANS: Attagene TRANS-FACTORIAL HepG2 Assay for M19 Transcription Factor (Internal Marker) (AID 2282974; active = hit-call score of the fitted dose curve at least 0.9, where 1 is the maximum); details: HepG2 Attagene TRANS-FACTORIAL M19 internal marker reporter
Procedure, shortened: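 Multiplexed TRANS format: HepG2 liver cells bearing transient GAL4-UAS reporter units, chemical treatment 24 h, reporter transcripts quantified by RT-PCR plus capillary electrophoresis. DMSO defines baseline.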

[15] = molecular target: Glucocorticoid receptor (Homo sapiens) (UniProt P04150); test: ATG_GR_TRANS: Attagene TRANS-FACTORIAL HepG2 Assay for human Glucocorticoid Receptor (GR) (AID 2282978; active = hit-call score of the fitted dose curve at least 0.9, where 1 is the maximum;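 also: activators score as hits since higher reporter transcript over DMSO is fitted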); details: HepG2 Attagene TRANS GR reporter, mRNA transcription
Glucocorticoid receptor (Homo sapiens), sequence (P04150 whole entry, looked up, the tested form may be a part): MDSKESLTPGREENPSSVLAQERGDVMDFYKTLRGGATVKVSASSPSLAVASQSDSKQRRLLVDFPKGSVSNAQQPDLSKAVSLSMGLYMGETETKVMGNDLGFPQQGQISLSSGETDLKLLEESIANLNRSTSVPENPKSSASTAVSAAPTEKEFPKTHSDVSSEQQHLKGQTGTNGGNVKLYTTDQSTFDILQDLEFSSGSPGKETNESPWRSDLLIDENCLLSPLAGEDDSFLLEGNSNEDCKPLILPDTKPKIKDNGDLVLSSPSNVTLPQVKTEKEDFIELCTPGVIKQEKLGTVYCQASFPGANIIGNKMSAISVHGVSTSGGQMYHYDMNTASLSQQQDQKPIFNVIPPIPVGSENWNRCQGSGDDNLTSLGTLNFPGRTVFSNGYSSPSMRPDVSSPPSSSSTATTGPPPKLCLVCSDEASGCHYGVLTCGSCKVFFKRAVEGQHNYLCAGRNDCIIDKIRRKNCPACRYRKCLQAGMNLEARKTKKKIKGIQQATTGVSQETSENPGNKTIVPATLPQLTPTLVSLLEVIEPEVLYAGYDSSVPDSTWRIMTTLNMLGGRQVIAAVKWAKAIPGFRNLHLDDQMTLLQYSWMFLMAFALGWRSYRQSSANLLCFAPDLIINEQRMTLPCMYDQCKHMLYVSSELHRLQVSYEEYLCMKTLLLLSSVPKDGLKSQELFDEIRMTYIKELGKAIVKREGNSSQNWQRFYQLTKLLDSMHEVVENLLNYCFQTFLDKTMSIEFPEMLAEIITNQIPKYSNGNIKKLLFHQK
Procedure, shortened: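 Transiently transfected HepG2 cells express chimeric NR-GAL4 proteins acting on GAL4-UAS reporter units. Compounds are applied for 24 h. mRNA induction over DMSO is measured by capillary electrophoresis.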

[16] = ATG_SREBP_CIS: Attagene CIS-FACTORIAL HepG2 Assay for human Sterol Regulatory Element Binding (SREBP) (AID 2282962); details: HepG2 Attagene cis-factorial SREBP reporter, mRNA; actives raise or lower the signal
Procedure, shortened: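 HepG2 cells transiently transfected with multiplexed cis-element reporter units report endogenous transcription factor activity. After 24 h of chemical exposure, reporter mRNA was quantified by RT-PCR, 6-FAM labelling, HpaI digestion and capillary electrophoresis; bidirectional fits used DMSO as baseline.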

[17] = ATG_GAL4_TRANS: Attagene TRANS-FACTORIAL HepG2 Assay for GAL4 (Internal Marker) (AID 2282976; active = hit-call score of the fitted dose curve at least 0.9, where 1 is the maximum); details: HepG2 Attagene TRANS GAL4 internal marker reporter
Procedure, shortened: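 Liver HepG2 line bearing multiplexed GAL4-UAS reporter constructs; 24 h chemical treatment. Transcripts were quantified as fluorescent fragments on capillary electrophoresis after RT-PCR and HpaI cut, with activity fitted upward from DMSO.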

[18] = molecular target: Transcription factor Sp1 (Homo sapiens) (UniProt P08047); test: ATG_Sp1_CIS: Attagene CIS-FACTORIAL HepG2 Assay for human Specificity Protein 1 (Sp1) (AID 2282961); details: HepG2 Sp1 cis-reporter transcription, actives raise or lower the signal
Transcription factor Sp1 (Homo sapiens), sequence (P08047 whole entry, looked up): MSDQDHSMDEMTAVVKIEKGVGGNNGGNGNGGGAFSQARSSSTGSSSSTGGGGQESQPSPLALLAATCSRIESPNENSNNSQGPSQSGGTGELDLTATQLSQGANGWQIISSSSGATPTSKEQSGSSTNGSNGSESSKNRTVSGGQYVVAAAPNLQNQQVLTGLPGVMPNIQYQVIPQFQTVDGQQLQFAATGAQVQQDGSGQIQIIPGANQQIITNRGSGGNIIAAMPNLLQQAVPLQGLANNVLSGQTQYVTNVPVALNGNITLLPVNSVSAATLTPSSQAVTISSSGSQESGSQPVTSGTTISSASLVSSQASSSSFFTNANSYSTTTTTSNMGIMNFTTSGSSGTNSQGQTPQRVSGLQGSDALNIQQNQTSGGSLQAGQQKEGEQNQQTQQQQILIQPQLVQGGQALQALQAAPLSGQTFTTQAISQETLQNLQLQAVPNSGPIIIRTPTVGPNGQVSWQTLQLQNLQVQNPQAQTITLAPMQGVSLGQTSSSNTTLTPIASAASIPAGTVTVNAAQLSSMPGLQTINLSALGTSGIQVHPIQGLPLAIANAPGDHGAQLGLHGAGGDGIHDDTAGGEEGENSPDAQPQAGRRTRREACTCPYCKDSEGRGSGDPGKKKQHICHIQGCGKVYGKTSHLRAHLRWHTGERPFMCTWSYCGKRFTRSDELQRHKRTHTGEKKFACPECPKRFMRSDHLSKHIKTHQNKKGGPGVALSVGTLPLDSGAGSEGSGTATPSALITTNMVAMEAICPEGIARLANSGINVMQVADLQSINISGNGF
Procedure, shortened: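 Chemicals are dosed onto HepG2 cells transfected with multiple cis-promoter reporter constructs, and after 24 h reporter RNA is reverse-transcribed, PCR-amplified and resolved by capillary electrophoresis for fluorescence quantitation; activity is scored up or down against DMSO.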

[19] = molecular target: Estrogen receptor (Homo sapiens) (UniProt P03372); test: ATG_ERa_TRANS: Attagene TRANS-FACTORIAL HepG2 Assay for human Estrogen Receptor alpha (ERa) (AID 2282970; active = hit-call score of the fitted dose curve at least 0.9, where 1 is the maximum); details: HepG2 Attagene TRANS ERa GAL4 reporter, mRNA
Estrogen receptor (Homo sapiens), sequence (P03372 whole entry, looked up, the tested form may be a part): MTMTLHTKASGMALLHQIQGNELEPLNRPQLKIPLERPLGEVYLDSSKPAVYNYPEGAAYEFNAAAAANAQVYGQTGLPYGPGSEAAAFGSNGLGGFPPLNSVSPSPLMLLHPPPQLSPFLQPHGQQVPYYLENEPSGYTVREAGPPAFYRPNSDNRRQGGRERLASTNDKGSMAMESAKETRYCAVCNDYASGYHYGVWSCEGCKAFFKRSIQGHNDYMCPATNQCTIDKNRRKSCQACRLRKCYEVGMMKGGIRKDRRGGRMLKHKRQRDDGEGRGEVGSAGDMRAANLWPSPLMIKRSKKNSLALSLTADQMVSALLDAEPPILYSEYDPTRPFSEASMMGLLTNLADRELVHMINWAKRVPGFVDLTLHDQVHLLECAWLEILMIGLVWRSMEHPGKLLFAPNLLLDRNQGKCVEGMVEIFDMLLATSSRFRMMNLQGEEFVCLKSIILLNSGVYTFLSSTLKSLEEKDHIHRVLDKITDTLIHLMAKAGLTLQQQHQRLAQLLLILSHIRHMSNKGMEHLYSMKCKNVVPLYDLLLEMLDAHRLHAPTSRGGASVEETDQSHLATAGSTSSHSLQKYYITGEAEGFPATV
Procedure, shortened: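 Multiplexed cell-based reporter format in HepG2: chimeric ERa-Gal4 protein drives GAL4-UAS reporter transcription. Fluorescent reporter mRNA quantified by capillary electrophoresis 24 hours after dosing; endpoint fitted as signal gain against DMSO.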

[20] = molecular target: Estrogen-related receptor gamma (Homo sapiens) (UniProt P62508); test: ATG_ERRg_TRANS: Attagene TRANS-FACTORIAL HepG2 Assay for human Estrogen-Related Receptor gamma (ERRg) (AID 2282977; active = hit-call score of the fitted dose curve at least 0.9, where 1 is the maximum;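 also: hits increase reporter signal over DMSO so potencies reflect activators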); details: HepG2 Attagene TRANS reporter, ERRg transactivation
Estrogen-related receptor gamma (Homo sapiens), sequence (P62508 whole entry, looked up, the tested form may be a part): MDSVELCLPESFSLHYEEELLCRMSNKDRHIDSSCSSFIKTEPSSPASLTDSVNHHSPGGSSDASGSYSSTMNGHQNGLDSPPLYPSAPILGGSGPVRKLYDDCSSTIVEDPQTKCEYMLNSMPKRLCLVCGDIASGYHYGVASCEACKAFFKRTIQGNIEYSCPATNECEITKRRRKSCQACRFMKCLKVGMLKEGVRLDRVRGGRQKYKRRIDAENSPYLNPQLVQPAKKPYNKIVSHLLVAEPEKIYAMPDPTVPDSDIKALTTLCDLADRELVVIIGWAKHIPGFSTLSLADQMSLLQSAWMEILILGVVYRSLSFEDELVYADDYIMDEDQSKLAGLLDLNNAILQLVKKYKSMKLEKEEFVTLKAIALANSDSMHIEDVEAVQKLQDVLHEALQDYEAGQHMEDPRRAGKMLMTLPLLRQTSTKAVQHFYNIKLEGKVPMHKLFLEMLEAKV
Procedure, shortened: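 Transfect HepG2 with multiple GAL4-UAS reporter transcription units; dose chemicals 24 h; isolate RNA, reverse-transcribe with oligo(dT), PCR-amplify, label with 6-FAM, digest with HpaI; size fragments by capillary electrophoresis. DMSO serves as negative control.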

Measured: AC50

Cc1cccc2c1ccc1ccccc12
active: [1] 27.4 µM
not listed: [16] | [17] | [18] | [19] | [20]
inactive: all other assays above

Brc1cc(Br)c(Oc2c(Br)cc(Br)c(Br)c2Br)cc1Br
not listed: [10] | [11] | [18] | [19] | [20]
inactive: all other assays above

COc1cc(OC)nc(NC(=O)NS(=O)(=O)Nc2ccccc2C(=O)N(C)C)n1
not listed: [12] | [14] | [15] | [16] | [17] | [18] | [19] | [20]
inactive: all other assays above

COc1ccc(C#N)cc1
not listed: [7] | [12] | [14] | [16] | [20]
inactive: all other assays above

COC(O)c1ccccc1 (stereo unspecified)
active: [1] 75.1 µM | [19] 56.7 µM
not listed: [10] | [11] | [14] | [15] | [18]
inactive: all other assays above

Cc1cc(Cc2cc(C)cc(C(C)(C)C)c2O)c(O)c(C(C)(C)C)c1
active: [1] 0.0497 µM | [4] 153 µM | [18] 93.6 µM | [5] 160 µM | [9] 56.6 µM | [13] 25 µM
inactive: [2] | [3] | [16] | [8] | [10] | [14]

FC(F)(F)C1(F)C(F)(F)C(F)(F)C(F)(F)C1(F)F
not listed: [10] | [11] | [16] | [18] | [19] | [20]
inactive: all other assays above

Cc1[nH]nc2c1N=C(c1ccccc1Cl)c1cc([N+](=O)[O-])ccc1N2
active: [1] 3.76 µM | [18] 0.357 µM | [6] 0.288 µM | [7] 3.71 µM
inactive: [4] | [5] | [8] | [9] | [10] | [13] | [15]

COCN(COC)c1nc(N(COC)COC)nc(N(COC)COC)n1
active: [1] 45.3 µM
not listed: [3] | [12] | [14] | [15] | [16] | [17] | [19] | [20]
inactive: all other assays above

CC(C)CCOCCC(C)C
not listed: [3] | [14] | [16] | [20]
inactive: all other assays above

c1cnc2c(c1)ccc1cccnc12
active: [10] 161 µM | [13] 158 µM
inactive: [1] | [4] | [18] | [16] | [5] | [6] | [7] | [8] | [9] | [10] | [12] | [13] | [14] | [15]

O=C(O)CCC(F)(F)C(F)(F)C(F)(F)C(F)(F)C(F)(F)C(F)(F)F
active: [19] 46.1 µM
not listed: [3] | [11] | [12] | [14] | [15] | [20]
inactive: all other assays above

CCCCCCCCCC=CCC1CC(=O)OC1=O (stereo unspecified)
active: [16] 67.9 µM
not listed: [2] | [6] | [11] | [12] | [14] | [15] | [17] | [20]
inactive: all other assays above

Nc1ccn([C@@H]2O[C@H](CO)[C@@H](O)C2O)c(=O)n1 (stereo partly specified)
not listed: [3] | [10] | [11] | [14] | [15] | [16] | [19] | [20]
inactive: all other assays above
